Test results taken from PubChem BioAssay (NCATS).
Inconclusive results are not listed. The source made the active and inactive calls. Unless noted, the call rests on the fitted dose curve; in most records, active means well fitted curve in the direction sought with a large enough effect; inconclusive means small, poorly fitted or top-dose-only effect, or another doubt; inactive means no such curve, though single readings can be large; an effect the other way counts as inactive or inconclusive.

What was measured:
[1] = Confirmatory qHTS to identify inhibitors of SARS-CoV-2 cell entry (AID 1645844; calls by dose curve; further: potency means the concentration at half of the fitted maximal effect; nearly all actives have a fitted effect of over 45% in size)
Method in brief: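 Luminescence from a luciferase reporter, read 48 hr after pseudotyped-particle addition, gives entry signal, normalised to spike-bearing PP wells and bald PP lacking fusion protein wells. Cells are Expi293F stably expressing human ACE2, compound-pretreated 1 hr.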

[2] = Confirmation and Secondary Assay for Modulators of Hemoglobin Beta Chain Splicing at IVS2 654 locus (AID 910);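 further: HeLa cells stably carrying EGFP split by mutant beta-globin IVS2-654 intron; per-well total GFP intensity by laser scanning cytometry after 2-day treatment; % of control where 0% means no effect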
Method in brief: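 Readout: per-well total peak green fluorescence (488 nm ex, 500–520 nm em) from objects 5–250 µm, reflecting correct splicing of an EGFP-654 reporter. Compounds were applied for 2 days at 37 °C to overnight-plated HeLa EGFP-654 cells; controls were DMSO and 500 nM IVS2-654 PNA.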

[3] = Confirmation and Secondary Assay for Modulators of Hemoglobin Beta Chain Splicing at IVS2 705 locus (AID 930);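 further: HeLa cells stably expressing the EGFP-705 splicing reporter; GFP fluorescence per well restored by corrected splicing of the IVS2-705 intron in EGFP; % of control where 0% means no effect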
Method in brief: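 First, HeLa EGFP-705 cells are seeded at 500/well in Optimem with 2% FCS and left overnight. Next, compound or DMSO is added for 2 days. Finally wells are laser-scanned and total peak GFP intensity scored.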

[4] = qHTS Assay for Lipid Storage Modulators (AID 1519; calls by dose curve; on activity change, negative = inhibition: on the % scale 0 is the no-effect control and ±100 the full control effect); conditions: Drosophila S3 cells, BODIPY lipid droplet/cell ratio, laser cytometry, cells loaded with oleic acid; for activity change, negative = inhibition: at 57.5 µM (top of the series)
Method in brief: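 Cells seeded at 5,000 per well were treated with compounds over a concentration series and loaded with oleic acid (400 uM, as added). Lipid droplet fluorescence (488 nm excitation, 500-530 nm channel) was read by laser-scanning cytometry and normalized to 20 uM Triacsin C.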

[5] = biological target: Cytochrome P450 2D6 (Homo sapiens) (UniProt P10635); experiment: Cytochrome P450 family 2 subfamily D member 6 (CYP2D6) small molecule antagonists: luciferase biochemical (cell-free) qHTS assay (AID 1645840; active means well fitted curve in the direction sought with a large enough effect in the repeat runs; an effect the other way counts as inactive or inconclusive; further: on the % scale 0 is the no-effect control and ±100 the full control effect; nearly all actives have a fitted effect of over 55% in size)
Method in brief: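 P450-Glo luminescent screen: recombinant CYP2D6 enzyme–proluciferin substrate mix preincubated with compound 10 min at room temperature, then NADPH regeneration added for 1 h at room temperature. Detection reagent added for 20 min; luciferin light read as relative luminescence units.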

[6] = biological target: Cytochrome P450 3A4 (Homo sapiens) (UniProt P08684); experiment: qHTS Assay for Inhibitors and Substrates of Cytochrome P450 3A4 (AID 884); further: on the % scale 0 is the no-effect control and ±100 the full control effect; nearly all actives have a fitted effect of over 50% in size
Method in brief: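 20 nM human CYP3A4 with 25 uM Luciferin-PPXE (at KM) in 200 mM KPO4, preincubated 10 min with compound; NADPH regeneration started a 60 min RT reaction. Luciferin detected by luminescence, normalized to 57 uM ketoconazole as full inhibition.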

[7] = measured here: cell count channel max response
[8] = measured here: lipid channel max response

Cytochrome P450 3A4 (Homo sapiens), sequence (P08684 whole entry, looked up): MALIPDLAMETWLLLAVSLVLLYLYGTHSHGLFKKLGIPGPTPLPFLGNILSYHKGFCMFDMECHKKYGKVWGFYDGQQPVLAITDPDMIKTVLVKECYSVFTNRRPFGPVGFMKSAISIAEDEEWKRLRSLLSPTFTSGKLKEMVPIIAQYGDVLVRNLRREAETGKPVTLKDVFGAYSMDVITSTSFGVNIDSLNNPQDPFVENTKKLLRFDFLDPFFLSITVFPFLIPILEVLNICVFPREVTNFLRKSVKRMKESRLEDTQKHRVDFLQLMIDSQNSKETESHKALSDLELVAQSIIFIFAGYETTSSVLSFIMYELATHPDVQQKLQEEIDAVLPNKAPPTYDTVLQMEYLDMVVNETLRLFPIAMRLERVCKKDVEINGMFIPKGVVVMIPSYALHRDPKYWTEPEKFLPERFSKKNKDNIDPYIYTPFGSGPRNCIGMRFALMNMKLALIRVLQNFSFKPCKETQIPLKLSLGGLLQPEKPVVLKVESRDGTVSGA
Cytochrome P450 2D6 (Homo sapiens), sequence (P10635 whole entry, looked up): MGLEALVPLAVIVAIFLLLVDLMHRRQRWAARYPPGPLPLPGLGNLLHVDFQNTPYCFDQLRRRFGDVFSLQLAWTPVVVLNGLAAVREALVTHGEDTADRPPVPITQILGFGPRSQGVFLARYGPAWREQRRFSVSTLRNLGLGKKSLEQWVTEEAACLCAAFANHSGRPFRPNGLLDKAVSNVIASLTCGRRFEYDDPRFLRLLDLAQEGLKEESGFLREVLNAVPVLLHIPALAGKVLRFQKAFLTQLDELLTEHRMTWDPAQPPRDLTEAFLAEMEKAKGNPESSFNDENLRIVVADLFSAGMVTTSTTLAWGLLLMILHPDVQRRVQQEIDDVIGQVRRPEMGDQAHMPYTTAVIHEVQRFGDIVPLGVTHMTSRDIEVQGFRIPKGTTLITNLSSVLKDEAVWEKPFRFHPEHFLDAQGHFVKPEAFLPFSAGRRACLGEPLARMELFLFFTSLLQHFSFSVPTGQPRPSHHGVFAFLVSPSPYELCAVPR

COc1ncc(Nc2ncc(C(C)N3CCN(S(C)(=O)=O)CC3)cc2-c2nc(C)nc(N)n2)cc1F (centres undefined)
Potency [1]: 1.52 µM (active)

NC(=NCCCC(N)C(=O)O)N[N+](=O)[O-] (centres undefined)
Potency [2]: inactive | Potency [3]: inactive | activity change, negative = inhibition [4]: 0.218% (inactive) | max response [4, 7]: -5.56% | max response [4, 8]: -2.81%

CN(C)CCCOc1ccc(-c2ccc3ncc4c(c3c2)n(C2CCOCC2)c(=O)n4C)cn1
Potency [1]: 5.91 µM (active)

NNCc1ccccc1
Potency [2]: inactive | Potency [3]: inactive | activity change, negative = inhibition [4]: 14.8% (inactive) | max response [4, 7]: 5.74% | max response [4, 8]: 20.3%

C=CCC1(CC(C)C)C(=O)NC(=O)NC1=O
Potency [5]: inactive

C[C@@]12CCC3C(CCC4=CC(=O)CC[C@]43C)C1CCC2O (some centres undefined)
Potency [6]: inactive | Potency [2]: inactive | Potency [3]: inactive | activity change, negative = inhibition [4]: -1.38% (inactive) | max response [4, 7]: 0.874% | max response [4, 8]: 1.24%
